Reference: PubChem BioAssay
For some assays here: Entries with a potency or affinity are not part of this list. Activity calls are given as the source filed them.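 How the source made its calls, unless noted: active means earlier screen potentiator hit that boosts the TRPC4 ion channel at some dose, with a dose response; inactive means no potentiation, no dose response, or not a prior hit.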

Experiments:
[1] = tested on: TRPC4 beta (transient receptor potential cation channel C4), mouse; assay: activators of mouse TRPC4 channel, confirmation, cell-based, Fluo4 calcium, HEK293 TRPC4beta/mu-opioid, duplicates, 10 µM (AID 2426;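 active means fluorescence ratio normalized to control raised more than 50% in primary screen plus both repeat runs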;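 on activation: percent rise of integrated ratio over buffer wells lacking compound which define 0%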); details: Fluo4 calcium fluorescence, at 10 µM; active compounds read high
[2] = tested on: transient receptor potential cation channel C4 beta (TRPC4), mouse; assay: activators of mouse TRPC4 channel, confirmation, cell-based, second round, Fluo4, HEK293 TRPC4beta/mu-opioid, 1 µM (AID 2461;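 active means primary screen active and over 50% activation in each of two duplicate runs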;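 on activation: 0% = wells without test compound as baseline of integrated fluorescence ratio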); details: Fluo4 calcium fluorescence, at 1 µM; active compounds read high
[3] = tested on: TRPC4 (transient receptor potential cation channel C4 beta), mouse; assay: positive allosteric modulators of mouse TRPC4, confirmation, cell-based, second round, Fluo-4, HEK293 TRPC4beta/mu-opioid, 1 µM (AID 2554;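 active means primary screen hit whose fluorescence ratio, in both repeats, exceeds the weak agonist control mean by 3 SD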); details: DAMGO EC20, Fluo-4 calcium flux, at 1 µM; active compounds read high
[4] = tested on: TRPC4 beta (transient receptor potential cation channel C4), mouse; assay: positive allosteric modulators of mouse TRPC4, confirmation, cell-based, Fluo-4, HEK293 TRPC4beta/mu-opioid (AID 2555;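 active means primary screen hit whose calcium fluorescence ratio, in both repeats, exceeds the weak agonist control mean by 3 SD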); details: DAMGO EC20, Fluo-4 calcium flux, at 10 µM; active compounds read high
[5] = biological target: Short transient receptor potential channel 4 (Mus musculus) (UniProt Q9QUQ5); assay: inhibitors of mouse TRPC4 channel, confirmation, cell-based, Fluo4, HEK293 TRPC4beta/mu-opioid (AID 2636;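 active means calcium signal cut by more than 3 SD below the full-agonist control yet still positive, in both repeats and the earlier primary screen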); details: DAMGO, Fluo4 calcium flux, at 10 µM; active compounds read high
Sequence of Short transient receptor potential channel 4 (Mus musculus) (Q9QUQ5 whole entry, looked up): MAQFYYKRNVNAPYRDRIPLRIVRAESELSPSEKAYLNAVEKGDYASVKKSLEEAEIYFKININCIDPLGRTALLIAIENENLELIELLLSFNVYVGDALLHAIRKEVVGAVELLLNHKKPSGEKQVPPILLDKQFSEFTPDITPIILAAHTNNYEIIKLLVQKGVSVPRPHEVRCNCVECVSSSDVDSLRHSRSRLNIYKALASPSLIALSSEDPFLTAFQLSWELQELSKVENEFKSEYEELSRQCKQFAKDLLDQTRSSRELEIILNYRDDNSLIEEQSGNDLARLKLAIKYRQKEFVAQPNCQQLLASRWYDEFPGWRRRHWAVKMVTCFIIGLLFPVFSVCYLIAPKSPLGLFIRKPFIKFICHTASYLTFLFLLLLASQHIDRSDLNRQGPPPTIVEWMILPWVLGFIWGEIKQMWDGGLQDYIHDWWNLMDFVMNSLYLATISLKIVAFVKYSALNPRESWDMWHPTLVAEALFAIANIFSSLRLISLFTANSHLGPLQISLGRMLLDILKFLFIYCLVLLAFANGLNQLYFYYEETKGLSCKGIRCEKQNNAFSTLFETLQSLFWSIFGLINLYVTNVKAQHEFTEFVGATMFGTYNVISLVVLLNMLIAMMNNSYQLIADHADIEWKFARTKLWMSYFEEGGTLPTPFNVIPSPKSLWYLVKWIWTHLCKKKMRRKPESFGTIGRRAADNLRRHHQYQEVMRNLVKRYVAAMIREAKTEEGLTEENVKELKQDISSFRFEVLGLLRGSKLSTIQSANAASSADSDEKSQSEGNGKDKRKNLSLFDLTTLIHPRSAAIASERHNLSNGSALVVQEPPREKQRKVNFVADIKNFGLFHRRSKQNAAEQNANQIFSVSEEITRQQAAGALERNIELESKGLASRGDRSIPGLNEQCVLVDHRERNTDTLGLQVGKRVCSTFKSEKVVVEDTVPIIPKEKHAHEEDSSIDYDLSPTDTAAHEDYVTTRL

[6] = biological target: Short transient receptor potential channel 4 (Mus musculus) (UniProt Q9QUQ5); assay: inhibitors of mouse TRPC4 channel, confirmation, cell-based, second round, Fluo4, HEK293 TRPC4beta/mu-opioid, 1 µM (AID 2637;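 active means calcium signal ratio cut to more than 3 SD under the fully stimulated control mean yet still positive, in both repeats and the primary screen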); details: Fluo4 calcium flux, DAMGO, at 1 µM; active compounds read high
[7] = biological target: Short transient receptor potential channel 4 (Mus musculus) (UniProt Q9QUQ5); assay: TRPC4 positive allosteric modulators, dose response, cell-based, HEK293 TRPC4/mu-opioid, Fluo-4 calcium, EC20 DAMGO (AID 434941);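 further: calcium entry triggered by an EC20 dose of DAMGO at the co-expressed mu-opioid receptor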
[8] = biological target: Short transient receptor potential channel 4 (Mus musculus) (UniProt Q9QUQ5); assay: mouse TRPC4 channel inhibitors, dose response, cell-based, HEK293 TRPC4/mu-opioid, Fluo-4 calcium (AID 434942;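 active means primary screen inhibitor hit that blocks the TRPC4 channel at some tested dose, yielding a dose curve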)
[9] = biological target: Short transient receptor potential channel 6 (Mus musculus) (UniProt Q61143); assay: inhibition of mouse TRPC6 channel, confirmation, selectivity assay for TRPC4 inhibitor project, cell-based, HEK293, membrane potential dye, duplicate (AID 434948;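 active means active in primary screen and both duplicates, each dropping signal beyond three positive-control SD with fluorescence still positive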); details: HEK293 TRPC6, membrane potential dye fluorescence, at 10 µM, stimulated with maximal-effect acetylcholine; active compounds read high
Sequence of Short transient receptor potential channel 6 (Mus musculus) (Q61143 whole entry, looked up): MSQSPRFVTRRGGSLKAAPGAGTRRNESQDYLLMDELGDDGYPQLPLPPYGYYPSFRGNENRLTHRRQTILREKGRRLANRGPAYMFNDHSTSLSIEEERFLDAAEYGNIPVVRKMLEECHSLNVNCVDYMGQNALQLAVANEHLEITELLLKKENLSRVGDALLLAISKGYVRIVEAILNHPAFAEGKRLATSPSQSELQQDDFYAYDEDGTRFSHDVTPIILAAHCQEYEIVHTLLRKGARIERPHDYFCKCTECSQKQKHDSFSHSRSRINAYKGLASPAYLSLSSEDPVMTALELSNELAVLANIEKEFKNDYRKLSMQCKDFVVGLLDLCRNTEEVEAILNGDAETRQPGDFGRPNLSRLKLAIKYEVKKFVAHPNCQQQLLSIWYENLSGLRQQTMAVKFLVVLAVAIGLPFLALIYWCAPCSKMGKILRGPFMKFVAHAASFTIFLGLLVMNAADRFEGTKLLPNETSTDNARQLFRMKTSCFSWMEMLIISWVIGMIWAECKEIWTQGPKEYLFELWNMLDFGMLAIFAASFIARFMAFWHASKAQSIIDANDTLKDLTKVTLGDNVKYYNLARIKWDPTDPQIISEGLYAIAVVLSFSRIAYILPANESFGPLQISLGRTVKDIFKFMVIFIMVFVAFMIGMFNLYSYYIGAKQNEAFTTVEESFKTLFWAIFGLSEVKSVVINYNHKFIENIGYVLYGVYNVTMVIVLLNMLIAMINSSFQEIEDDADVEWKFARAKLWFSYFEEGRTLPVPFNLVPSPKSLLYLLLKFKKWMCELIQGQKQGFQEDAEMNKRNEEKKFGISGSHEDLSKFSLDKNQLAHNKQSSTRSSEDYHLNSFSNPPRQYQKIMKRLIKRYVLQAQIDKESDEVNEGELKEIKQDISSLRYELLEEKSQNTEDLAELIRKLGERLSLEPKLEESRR

[10] = biological target: Short transient receptor potential channel 6 (Mus musculus) (UniProt Q61143); assay: activation of mouse TRPC6 channel, confirmation, selectivity assay for TRPC4 activator project, cell-based, HEK293, membrane potential dye, duplicate (AID 434950;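 active means membrane potential signal rise above negative control mean plus 3 SD in both duplicates, also active in the earlier TRPC4 screen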;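 on activation: 0% = buffer only wells and 100% = acetylcholine maximal-effect wells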); details: HEK293 TRPC6, membrane potential fluorescence, at 10 µM; active compounds read high
[11] = biological target: Short transient receptor potential channel 6 (Mus musculus) (UniProt Q61143); assay: TRPC6 potentiation by TRPC4 potentiator hits, confirmation, selectivity assay for TRPC4 potentiator project, HEK293 cells, membrane potential dye, duplicate (AID 434952;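 active means compound raising the membrane signal above positive-control mean plus 3 SD in both repeats, and a primary screen hit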); details: HEK293 TRPC6, membrane potential dye fluorescence, at 10 µM, maximal acetylcholine added after compound; active compounds read high
[12] = biological target: Short transient receptor potential channel 4 (Mus musculus) (UniProt Q9QUQ5); assay: calcium flux activators in TRPC4/5HT1a cells, counter-screen for TRPC4 activator project, cell-based, second counter screen, HEK293 TRPC4/5HT1a, Fluo-4 (AID 434977;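 active means calcium signal rise above buffer-control mean plus 5 SD in both duplicates, and also a hit in the primary screen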;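 on activation: plate controls were assay buffer for no effect and maximal serotonin response for full effect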); details: Fluo-4 calcium flux, at 10 µM; active compounds read high
[13] = calcium flux inhibitors in TRPC4/5HT1a cells, confirmation, counter-screen for TRPC4 inhibitor project, cell-based, second counter screen, HEK293 TRPC4/5HT1a, Fluo-4 (AID 434978;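 active means primary screen active whose calcium signal fell more than 3 SD beyond the full-serotonin control mean in both duplicate plates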;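 further: serotonin given first at submaximal then at maximal dose after compound preincubation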); details: Fluo-4 calcium flux, at 10 µM, serotonin added to trigger calcium flux; active compounds read high
[14] = tested on: TRPC4 (mouse), co-expressed with 5HT1a in HEK293; assay: calcium flux potentiators in TRPC4/5HT1a cells, confirmation, counter-screen for TRPC4 potentiator project, cell-based, second counter screen, HEK293 TRPC4/5HT1a, Fluo-4 (AID 434979;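 active means signal rise over 3 SD above mean of control wells given weak agonist, in both repeats and first screen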); details: Fluo-4 calcium flux, at 10 µM, serotonin added at its EC20 dose; active compounds read high
[15] = calcium flux activation in mu-opioid HEK293 cells, confirmation, counter-screen for TRPC4 activator project, cell-based, HEK293 mu-opioid receptor line (AID 449723;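 active means hit in primary screen, with calcium signal over 5 SD above buffer well mean in both duplicates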;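 further: counter screen cells carry the mu-opioid receptor alone and lack TRPC4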); details: Fluo-4 calcium fluorescence, at 10 µM; active compounds read high
[16] = calcium flux enhancement in mu-opioid HEK293 cells, confirmation, counter-screen for TRPC4 allosteric potentiator project, cell-based, HEK293 mu-opioid receptor line (AID 449724;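 active means calcium signal rise more than 3 SD above the low-dose agonist control mean, in both duplicate plates and the primary screen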;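 further: HEK293 cells carrying mu-opioid receptor only with no TRPC4 channel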); details: Fluo-4 calcium flux, at 10 µM, compound added before EC20 DAMGO stimulus; active compounds read high

Clc1cccc(OCCN2CCNCC2)c1
inactive: outcome [3] | outcome [4] | outcome [5] | outcome [6] | outcome [7] | outcome [8] | outcome [9] | outcome [10] | outcome [11] | outcome [13] | outcome [14] | outcome [15] | outcome [16]
active: activation [1] 66% | activation [2] 54% | activation [12] 31.1%

Cc1ccc2nc(N(CCCN(C)C)C(=O)c3ccc(S(=O)(=O)N4CCc5ccccc5C4)cc3)sc2c1
inactive: outcome [3] | outcome [4] | outcome [5] | outcome [6] | outcome [7] | outcome [8] | outcome [9] | outcome [10] | outcome [11] | outcome [13] | outcome [14] | outcome [15] | outcome [16]
active: activation [1] 242% | activation [2] 75% | activation [12] 7.33%

O=C(NCc1ccccc1)C1=C[C@@H](C2CCCCC2)C[C@@H](OCc2ccc(CO)cc2)O1
inactive: outcome [2] | outcome [3] | outcome [4] | outcome [5] | outcome [6] | outcome [7] | outcome [8] | outcome [9] | outcome [11] | outcome [13] | outcome [14] | outcome [15] | outcome [16]
active: activation [1] 183% | activation [10] 30.5% | activation [12] 112%

Cc1onc(-c2ccccc2)c1C(=O)NNC(=S)NC(=O)c1ccc2c(c1)OCO2
inactive: outcome [2] | outcome [3] | outcome [4] | outcome [5] | outcome [6] | outcome [7] | outcome [8] | outcome [9] | outcome [10] | outcome [11] | outcome [13] | outcome [14] | outcome [15] | outcome [16]
active: activation [1] 55% | activation [12] 56.5%

CCn1c(N2CCN(C(=S)NCCc3ccccc3)CC2)nc2ccccc21
active: activation [12] 21%
inactive: outcome [1] | outcome [2] | outcome [3] | outcome [4] | outcome [5] | outcome [6] | outcome [7] | outcome [8] | outcome [9] | outcome [10] | outcome [11] | outcome [13] | outcome [14] | outcome [15] | outcome [16]

Cc1cc(N2CCN(C)CC2)ccc1NC(=O)c1ccc(-c2ccc(Cl)cc2)o1
inactive: outcome [1] | outcome [2] | outcome [3] | outcome [4] | outcome [5] | outcome [6] | outcome [7] | outcome [8] | outcome [9] | outcome [10] | outcome [11] | outcome [12] | outcome [13] | outcome [14] | outcome [15] | outcome [16]

CCCCN(CC)CCNC(=O)c1cc2c(-c3ccc(Cl)cc3)nn(C)c2s1
inactive: outcome [1] | outcome [2] | outcome [3] | outcome [4] | outcome [5] | outcome [6] | outcome [7] | outcome [8] | outcome [9] | outcome [10] | outcome [11] | outcome [13] | outcome [14] | outcome [15] | outcome [16]
active: activation [12] 20.5%

Cc1ccccc1C(=O)NNC(=S)NC(=O)c1cccs1
active: activation [1] 139% | activation [12] 109% | activation [15] 30.1%
inactive: outcome [2] | outcome [3] | outcome [4] | outcome [5] | outcome [6] | outcome [7] | outcome [8] | outcome [9] | outcome [10] | outcome [11] | outcome [13] | outcome [14] | outcome [16]

COc1ccc(C(CNC(=O)c2ccc3c(c2)OCCO3)N(C)C)cc1 (configuration not stated)
inactive: outcome [3] | outcome [4] | outcome [5] | outcome [6] | outcome [7] | outcome [8] | outcome [9] | outcome [11] | outcome [12] | outcome [13] | outcome [14] | outcome [15] | outcome [16]
active: activation [1] 153% | activation [2] 123% | activation [10] 49%

CC(C)(C)C(=O)/C=c1\s/c(=C\c2ccc(-c3ccc([N+](=O)[O-])cc3)o2)c(=O)n1CC(=O)NC(N)=O
inactive: outcome [2] | outcome [3] | outcome [5] | outcome [6] | outcome [7] | outcome [8] | outcome [9] | outcome [13]
active: activation [1] 63% | potentiation [4] 36% | activation [10] 534% | potentiation, percent of control [11] 436% | activation [12] 30% | potentiation [14] 14% | activation [15] 68.5% | activation [16] 1220%

COc1ccc(CCN(C)C(=O)C2CCCN(C3CCN(Cc4ccccc4)CC3)C2)cc1OC (configuration not stated)
active: activation [1] 143% | activation [2] 64% | activation [10] 50% | activation [12] 28.9%
inactive: outcome [3] | outcome [4] | outcome [5] | outcome [6] | outcome [7] | outcome [8] | outcome [9] | outcome [11] | outcome [13] | outcome [14] | outcome [15] | outcome [16]

Cc1oc(-c2ccccc2Cl)nc1CS(=O)CC(=O)NCCCN1CC(C)CC(C)C1 (configuration not stated)
active: activation [1] 78% | activation [2] 58% | activation [10] 31% | activation [12] 20.1%
inactive: outcome [3] | outcome [4] | outcome [5] | outcome [6] | outcome [7] | outcome [8] | outcome [9] | outcome [11] | outcome [13] | outcome [14] | outcome [15] | outcome [16]

CCN1CCCC1CNS(=O)(=O)c1c(C)cc(C)cc1C (configuration not stated)
active: activation [1] 95% | activation [10] 61.5% | activation [12] 20.3%
inactive: outcome [2] | outcome [3] | outcome [4] | outcome [5] | outcome [6] | outcome [7] | outcome [8] | outcome [9] | outcome [11] | outcome [13] | outcome [14] | outcome [15] | outcome [16]

CC(C)(C)[C@H]1C=C(C(=O)NCc2ccccc2)O[C@@H](OCc2ccc(CO)cc2)C1
active: activation [1] 68% | activation [10] 24.5%
inactive: outcome [2] | outcome [3] | outcome [4] | outcome [5] | outcome [6] | outcome [7] | outcome [8] | outcome [9] | outcome [11] | outcome [12] | outcome [13] | outcome [14] | outcome [15] | outcome [16]

CCOC(=O)C1(CCCc2ccccc2)CCN(Cc2cnn(C)c2)CC1
active: activation [1] 92% | activation [10] 69%
inactive: outcome [2] | outcome [3] | outcome [4] | outcome [5] | outcome [6] | outcome [7] | outcome [8] | outcome [9] | outcome [11] | outcome [12] | outcome [13] | outcome [14] | outcome [15] | outcome [16]

COc1ccc(-n2c3c(cc(C(=O)NNc4ccccc4)c2=O)C(=O)CC(C)(C)C3)cc1
active: activation [1] 104%
inactive: outcome [2] | outcome [3] | outcome [4] | outcome [5] | outcome [6] | outcome [7] | outcome [8] | outcome [9] | outcome [10] | outcome [11] | outcome [12] | outcome [13] | outcome [14] | outcome [15] | outcome [16]

COc1ccc(C(CNC(=O)c2cccc(Br)c2)N2CCCC2)cc1 (configuration not stated)
inactive: outcome [1] | outcome [2] | outcome [3] | outcome [4] | outcome [5] | outcome [6] | outcome [7] | outcome [8] | outcome [9] | outcome [11] | outcome [12] | outcome [13] | outcome [14] | outcome [15] | outcome [16]
active: activation [10] 61.5%
